The values below come from PubChem BioAssay (NCI).

SMILES strings stand for the structures. About 79,000 compounds went through this panel and 15% of them were active in at least one assay; those are over-represented in the sample as a whole. Unmarked numbers belong to inactive results. Activity calls are given as the source filed them. No stated cut-off is given here; in the data, active means growth inhibition above about 70%; inactive means the rest.

The nature of assay [1]: NCI Yeast Anticancer Drug Screen. Data for the rad50 strain (AID 155).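 Further: 0% = growth of vehicle-only cultures of the same strain.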 The note with it: S. cerevisiae rad50 strain growth inhibition; at 50.0 µM; stronger effect = higher value. An outline of the steps: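 Compounds were tested on a yeast strain with an engineered DNA damage repair alteration; the reported value is growth inhibition normalised to vehicle treatment.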
Assay [2] in a line: NCI Yeast Anticancer Drug Screen. Data for the mec2-1 strain (AID 157). The note with it: S. cerevisiae mec2-1 strain, at 50.0 µM, stronger effect = higher value. An outline of the steps: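 Vehicle-treated cultures served as reference for growth inhibition of compound-exposed mec2-1 yeast.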
Assay [3] in a line: NCI Yeast Anticancer Drug Screen. Data for the sgs1 mgt1 strain (AID 161).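 Further: 0% = growth of cultures given vehicle only.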 The conditions noted are these: S. cerevisiae sgs1 mgt1 strain, at 50.0 µM, stronger effect = higher value. An outline of the steps: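 Test agents were incubated with a DNA-repair-mutant yeast strain. Growth was then read and compared against vehicle-treated controls.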
A short description of assay [4]: NCI Yeast Anticancer Drug Screen. Data for the cln2 rad14 strain (AID 165).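 Further: 0% = growth equal to vehicle treated cultures.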 The conditions noted are these: S. cerevisiae cln2 rad14 strain, at 50.0 µM, stronger effect = higher value. An outline of the steps:
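Each compound was tested on cln2 rad14 yeast. Inhibition of growth was calculated against vehicle-exposed controls.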

A short description of assay [5]: NCI Yeast Anticancer Drug Screen. Data for the bub3 strain (AID 167). The conditions noted are these: S. cerevisiae bub3 mutant strain, at 50.0 µM, stronger effect = higher value. An outline of the steps:
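Growth of a checkpoint-deficient yeast mutant is measured after compound exposure. Values represent inhibition relative to vehicle.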

A short description of assay [6]: NCI Yeast Anticancer Drug Screen. Data for the mlh1 rad18 strain (AID 175). The note with it: S. cerevisiae mlh1 rad18 strain growth inhibition; at 50.0 µM; stronger effect = higher value. An outline of the steps: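 Vehicle-treated cultures served as the reference for growth inhibition in a yeast strain carrying DNA damage repair alterations exposed to each compound.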

Consider `Cc1cc(S(=O)(=O)Nc2nnc3c(Cl)cc(C(F)(F)F)cn23)c(S)cc1Cl`, for which the growth inhibition in assay [1] is -30.2%; in assay [2], -35.2%; in assay [3], -33.4%; in assay [4] it was -14.3%; in assay [5] it was 13.9%; in assay [6] it was -20%.

Take `Cc1cccc(C)c1NC(=O)CCC(=O)CC(=O)C(C)C`: the growth inhibition in assay [1] was -2.6%; in assay [2], -4.85%; in assay [3], -6.2%; in assay [4] it was 2.55%; in assay [5], 7.25%; in assay [6], -13.1%.

As to `C(=N\OCc1ccccc1)/c1ncccc1C1OCCO1`, the growth inhibition is -10.6% in assay [1]; -23.1% in assay [2]; -0.5% in assay [3]; 20.2% in assay [4]; -5.8% in assay [5]; -8.75% in assay [6].

Regarding `O=C1c2cc([N+](=O)[O-])sc2C(=O)c2c([N+](=O)[O-])csc21`, the growth inhibition is 91% (active) in assay [1]; 93% (active) in assay [2]; 92.5% (active) in assay [3]; 91.4% (active) in assay [4]; 92.1% (active) in assay [5]; 91.3% (active) in assay [6].

Turning to `O=C(NCCCl)Nc1cccc2c1CCC2`, the growth inhibition in assay [1] is -11.1%; in assay [2], -0.7%; in assay [3] it was -9.5%; in assay [4], -47.3%; in assay [5] it was -23.1%; in assay [6] it was -4.8%.

`CC1(C)OC2OC(C3CC3)C(O)C2O1` (stereo not given): the growth inhibition is -4.1% in assay [1]; 4.75% in assay [2]; 3% in assay [3]; -36.1% in assay [4]; 11.9% in assay [5]; -1.85% in assay [6].

With `CCCCCCCCCCCCCCCCCCCOc1ccc(OCCCCCCCCCC)cc1`, the growth inhibition in assay [1] is 33.9%; in assay [2] it was -2.05%; in assay [3], 24.6%; in assay [4], -10.4%; in assay [5] it was 0.2%; in assay [6] it was 7.15%.

For the molecule `CN(/N=C/c1ccc(O)c(/C=N/N(C)c2ccccn2)n1)c1ccccn1`, the growth inhibition in assay [1] is -9.45%; in assay [2], 8%; in assay [3] it was -3.35%; in assay [4], -11.9%; in assay [5], -2.7%; in assay [6], 8.3%.

As to `COc1cc2ccccc2cc1CO`, the growth inhibition in assay [1] is -4.15%; in assay [2], -4.2%; in assay [3], -3.8%; in assay [4] it was -16.1%; in assay [5], -22.8%; in assay [6], -0.45%.

With `C/C(CC(C)(C)C)=N/NS(=O)(=O)c1ccc(C)cc1`, the growth inhibition in assay [1] is 7.7%; in assay [2] it was -1.6%; in assay [3], 9.8%; in assay [4] it was 1.75%; in assay [5], 5.45%; in assay [6], 12.7%.

On to `Nc1nc(-c2ccc(Cl)c(Cl)c2)cc(-c2cc(-c3ccc(Cl)c(Cl)c3)nc(N)n2)n1`, for which the growth inhibition in assay [1] is 24.9%; in assay [2] it was 2.55%; in assay [3] it was 7.55%; in assay [4], 21.6%; in assay [5], 4.2%; in assay [6] it was 11%.

On to `COc1cc(C2C3=C(COC3=O)Oc3cc4c(cc32)OCO4)ccc1OC(C)=O` (stereo not given), for which the growth inhibition is 20.7% in assay [1]; 5.55% in assay [2]; -13.8% in assay [3]; 21.1% in assay [4]; -4.35% in assay [5]; -5.2% in assay [6].

For the molecule `C/C(=N\NC(=S)N1CCN(c2ncccn2)CC1)c1ccccn1`, the growth inhibition in assay [1] is -2.4%; in assay [2], -7.1%; in assay [3], -6.8%; in assay [4], -21.8%; in assay [5] it was 9.35%; in assay [6] it was 4.2%.

`C[C@H](NC(=O)n1c2ccccc2c2ccccc21)C(=O)O`: the growth inhibition is 2.5% in assay [1]; 5.2% in assay [2]; -20.1% in assay [3]; -5.9% in assay [4]; -1.05% in assay [5]; -2.95% in assay [6].

Take `CCOC(=O)c1cc(CC)sc1N`: the growth inhibition was -1.55% in assay [1]; -9.75% in assay [2]; 10.7% in assay [3]; -10.2% in assay [4]; 12.2% in assay [5]; -12.5% in assay [6].

As for `O=c1c2ccccc2oc2cc3c(c(O)c12)CCCC3`, the growth inhibition in assay [1] was -7.65%; in assay [2] it was -13.9%; in assay [3], -14.5%; in assay [4] it was -6.95%; in assay [5], 3.15%; in assay [6], -2.95%.

For `Cc1occc1C(=S)Nc1ccc(Cl)c(C(=O)OC2CCCC2)c1`, the growth inhibition is 40.1% in assay [1]; 21.2% in assay [2]; 35% in assay [3]; 60.5% in assay [4]; 46.4% in assay [5]; 29.6% in assay [6].

On to `Cn1c2ccc(Br)cc2c2cc(Br)cc([N+](=O)[O-])c21`, for which the growth inhibition in assay [1] was 6.55%; in assay [2] it was 5.05%; in assay [3] it was 14.9%; in assay [4], -4.95%; in assay [5], -2.05%; in assay [6], 15.3%.

Turning to `COc1ccc2nc(C)c3c(c2c1)C(=O)N(CCC[N+]1([O-])CC[N+]([O-])(CCCN2C(=O)c4c(c5cc(OC)ccc5[n+]([O-])c4C)C2=O)CC1)C3=O` (stereo not given), the growth inhibition in assay [1] was -0.2%; in assay [2], -7.8%; in assay [3] it was -5.65%; in assay [4], -35.7%; in assay [5], 2.3%; in assay [6], 26.1%.

Take `COc1cc(/C=C/C=C(C(=O)O)C(=O)O)cc(OC)c1OC`: the growth inhibition in assay [1] was -5%; in assay [2], -1.2%; in assay [3] it was -14.7%; in assay [4], -11.4%; in assay [5], -6.2%; in assay [6] it was -4.45%.
